Screening data deposited in PubChem by National Center for Advancing Translational Sciences (NCATS).
This is a sample that favours compounds with a hit; in the whole collection about 7.5% have one here.
FBPA Giardia inh: Giardia lamblia aldolase inhibition. A8B2U2. purified Giardia FBPA. Potency, µM (doses to about 59.6 µM), usual class: inhibitors. hit rate 0.71% among 290,000. AID 2451; also: nearly all actives have a fitted effect of over 55% in size
Target sequence (A8B2U2 whole entry, looked up): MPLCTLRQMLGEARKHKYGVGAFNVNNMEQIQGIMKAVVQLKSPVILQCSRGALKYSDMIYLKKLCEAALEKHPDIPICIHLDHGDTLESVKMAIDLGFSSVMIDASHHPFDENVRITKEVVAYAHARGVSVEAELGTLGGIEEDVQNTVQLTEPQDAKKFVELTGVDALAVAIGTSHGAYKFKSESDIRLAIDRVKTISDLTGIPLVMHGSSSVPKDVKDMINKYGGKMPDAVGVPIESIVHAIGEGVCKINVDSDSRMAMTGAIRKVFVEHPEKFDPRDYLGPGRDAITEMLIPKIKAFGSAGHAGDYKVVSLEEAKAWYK
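40 nM FBPA preincubated 10 min at RT with compound (up to 57.5 uM final), then substrate plus GAPDH/TPI/NAD/arsenate coupling and diaphorase/resazurin added. Fluorescence read after 20 min at RT, 525/598 nm.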
Vaccinia Venus: inhibitors of vaccinia virus (Venus reporter). Vaccinia virus Venus reporter expression, fluorescence. Potency, µM (top dose mostly 36.5 µM), actives largely listed as inhibitors. hit rate 0.46% among 330,000; calls by dose curve; tested in A549 cells; also: nearly all actives have a fitted effect of over 30% in size
HCMV antiviral: human cytomegalovirus inhibition; HFF cells, HCMV-luciferase reporter, 72 h; active compounds read low; activity change, negative = inhibition, % at 57.5 µM; hit rate 4.5% among 410,000; AID 1259415; in the data active = activity change below about -60%; inconclusive = no clear call, values can overlap the other calls; inactive = above about -39%
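Luciferase read-out from HCMV-luciferase-infected HFFs (MOI 1 PFU/cell) 72 h post infection at 37C; compounds added after 16 h cell attachment; activity normalized between buffer-only basal and Salinomycin (10uM) inhibitor controls.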
VACV mCherry inh: inhibitors of vaccinia virus infection (mCherry reporter signal); Potency, µM (highest dose often 36.5 µM), usual class: inhibitors; hit rate 0.63% among 310,000; Vaccinia virus mCherry reporter infection, fluorescence; calls by dose curve; tested in A549 cells; also: nearly all actives have a fitted effect of over 35% in size
FMDV inh: foot and mouth disease virus antiviral activity | hit rate 1.2% among 410,000 | Potency, µM (top dose mostly 57.9 µM), actives largely listed as inhibitors | FMDV antiviral cell-based qHTS | AID 1159524; calls by dose curve; tested in HEK293T cells; also: read-out not given here; nearly all actives have a fitted effect of over 45% in size
HCV inh: HCV inhibition | Huh7.5.1 HCVcc-Cre infection, luciferase reporter, 44 h | AID 651820 | Potency, µM (titrated, usually from 41.8 µM), usual class: inhibitors | hit rate 3.4% among 340,000
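After 44 h co-culture of compound, cells and HCVcc-Cre (~0.5 moi), substrate is added for 15 min at room temperature and luciferase measured over 15 sec. Cells were seeded at 1,000/well and pre-cultured 4 h.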
Large screens that a line does not name were inactive. Unless noted, calls follow the shape of the dose curve; as a rule, active = well fitted curve in the direction sought with a large enough effect; inconclusive = small, poorly fitted or top-dose-only effect, or another doubt; inactive = no such curve, though single readings can be large; an effect the other way counts as inactive or inconclusive.

CCOc1ccccc1NC(=O)CSC1=NN2CCCC(=O)N=C2S1	HCMV antiviral -80
CN(C)c1ccc(/C=C/c2cccc3cc4ccccc4nc23)cc1	Vaccinia Venus 16µM, VACV mCherry inh 11µM (no result: FBPA Giardia inh, HCMV antiviral, FMDV inh, HCV inh)
COc1ccccc1OCc1n[nH]c(=S)n1Cc1ccccc1	none
O=C(Nc1ccc2nc3n(c(=O)c2c1)CCCCC3)c1cccc(C(F)(F)F)c1	Vaccinia Venus inconclusive, HCMV antiviral -69, VACV mCherry inh inconclusive, FMDV inh inconclusive (no result: FBPA Giardia inh, HCV inh)
O=C(c1cc(-c2ccccc2)nn1-c1ccccc1)N1CCN(S(=O)(=O)c2ccc(F)cc2)CC1	HCMV antiviral -77, HCV inh inconclusive (no result: FBPA Giardia inh)
O=C(O)c1ccc(N/N=C/c2ccc(F)c(F)c2)cc1	FMDV inh 14µM
CN1/C(=C/C(=S)NC(=O)C2(C)CC2(Cl)Cl)C(C)(C)c2ccccc21 (stereo not given)	HCMV antiviral -69, HCV inh inconclusive
CC(=O)/C(=C\Nc1ccc(OCc2ccccc2)cc1)c1ccccc1	none
Cn1c2c(c(=O)n(C)c1=O)C(c1ccccc1[N+](=O)[O-])CC(=O)N2 (stereo not given)	none (no result: FBPA Giardia inh, HCV inh)
CC(C)Cc1nc2oc3c(Cl)ncnc3c2c2c1CCCC2	FMDV inh inconclusive
COc1ccccc1C1=Nn2c(nnc2-c2ccccc2C)SC1	none (no result: Vaccinia Venus, HCMV antiviral, VACV mCherry inh, FMDV inh, HCV inh)
COc1ccc(C(C)=O)cc1COC(=O)c1cnc(Cl)c(Cl)c1	FMDV inh inconclusive, HCV inh 11.2µM
CCOC(=O)C1CCN(C(=O)CCCCn2c(=O)[nH]c3ccccc3c2=O)CC1	HCMV antiviral -79
COc1cccc(OCc2cc(C(=O)N(C)CCOc3ccc(C)cc3)no2)c1	HCV inh 11µM (no result: FBPA Giardia inh, Vaccinia Venus, VACV mCherry inh)
COc1ccc(-n2ncc3c(NCC(C)C)ncnc32)cc1	Vaccinia Venus inconclusive, HCV inh 14.1µM (no result: VACV mCherry inh)
COCC(=O)Nc1cc(C(=O)N2CCc3ccccc3C2)c2c(c1)nc(-c1ccncc1)n2C	none (no result: FBPA Giardia inh, HCMV antiviral, HCV inh)
CCOC(=O)c1c(NC(=O)CSC2=NN3CCCC(=O)N=C3S2)sc2c1CCCCC2	VACV mCherry inh inconclusive, HCV inh 8.9µM
O=C(O)c1ccc(N/N=C/c2ccncc2)cc1	FBPA Giardia inh 4µM (no result: Vaccinia Venus, VACV mCherry inh)
CCCCC/C=C\C\C=C/C=C/C=C/[C@@H](SC[C@H](N)C(=O)NCC(=O)O)[C@@H](O)CCCC(=O)O	none (no result: FBPA Giardia inh, HCMV antiviral, HCV inh)
CN(C)c1ccc(/C=C/c2nc3ccccc3s2)cc1	HCMV antiviral -92, FMDV inh 5µM (no result: FBPA Giardia inh)
CC(CN1CCN(C)CC1)OC(=O)c1ccccc1 (stereo not given)	none (no result: VACV mCherry inh)
Nc1ccn([C@@H]2O[C@H](CNCc3ccc(C#CCCO)cc3)[C@@H](O)[C@H]2O)c(=O)n1	none (no result: FBPA Giardia inh, HCV inh)
O=c1c2sc3ccccc3c2n(Cc2cccc(C(F)(F)F)c2)c(=O)n1-c1ccccc1	none (no result: FBPA Giardia inh, HCV inh)
CC(=O)Nc1nc2ccc(S(=O)(=O)N3CCCC3)cc2s1	HCMV antiviral -63 (no result: FBPA Giardia inh, Vaccinia Venus, VACV mCherry inh)
CC(=O)OC1CC(OC2C(O)CC(OC3C(O)CC(OC4CCC5(C)C(CCC6C5CCC5(C)C(C7=CC(=O)OC7)CCC65O)C4)OC3C)OC2C)OC(C)C1OC1OC(CO)C(O)C(O)C1O (stereo not given)	Vaccinia Venus 5.6µM, HCMV antiviral -98, VACV mCherry inh 4.5µM, HCV inh 0.79µM (no result: FBPA Giardia inh)
CC(C)Cn1c(SCC(=O)N2CC(=O)Nc3ccccc32)nc2ccccc21	none
CCn1c(SCC(=O)Nc2nc3ccc(C)cc3s2)nc2c(c1=O)SC(C)C2 (stereo not given)	Vaccinia Venus inconclusive, VACV mCherry inh inconclusive, FMDV inh inconclusive, HCV inh 7.9µM (no result: HCMV antiviral)
CCOCN(C(=O)CSc1nc2ccccc2[nH]1)c1c(C)cccc1CC	none (no result: FBPA Giardia inh, HCV inh)
COc1ccc(NC(=O)C2(S(=O)(=O)c3ccc(C)cc3)CC2)c(OC)c1	none (no result: FBPA Giardia inh, HCV inh)
C[CH2][Hg][S]c1ccccc1C(=O)O	FBPA Giardia inh 12.6µM, Vaccinia Venus 11.2µM, HCMV antiviral -95.5, VACV mCherry inh inconclusive, FMDV inh 28.2µM
C=Cc1cccc(NC(=O)c2ccc(NC(=O)c3ccco3)cc2)c1	HCMV antiviral inconclusive, HCV inh 11.2µM (no result: Vaccinia Venus, VACV mCherry inh)
COc1cc(OC)c2c(-c3cccc(-c4ccc(O)cc4)c3)cc(=O)oc2c1	Vaccinia Venus inconclusive, VACV mCherry inh inconclusive, FMDV inh inconclusive, HCV inh inconclusive
CN1/C(=C\C(=O)COC(=O)CNC(=O)c2ccccc2F)C(C)(C)c2ccccc21	none
C=C1N(S(=O)(=O)C(F)(F)F)CCC12CN(C)c1ccccc12 (stereo not given)	none (no result: FBPA Giardia inh, Vaccinia Venus, VACV mCherry inh, FMDV inh, HCV inh)
COc1cc2c(cc1OC)C1C(=O)c3ccc4c(c3OC1CO2)CC(C(C)C)O4 (stereo not given)	HCMV antiviral -96, VACV mCherry inh inconclusive, FMDV inh inconclusive, HCV inh inconclusive (no result: FBPA Giardia inh)
Cc1ccccc1C(=O)N1CCCCC1CCN1CCCCC1 (stereo not given)	none (no result: FBPA Giardia inh, HCV inh)
Cc1ccccc1OCC(=O)Nc1ccc(NC(=O)c2ccco2)cc1	HCMV antiviral -79.7, HCV inh inconclusive (no result: Vaccinia Venus, VACV mCherry inh)
CSc1ccccc1C(=O)OCC(=O)Nc1ccc(N2CCOCC2)cc1	none (no result: FBPA Giardia inh)
CCN(CC)c1ccc2cc(-c3nc(-c4cccs4)no3)c(=O)oc2c1	none (no result: FBPA Giardia inh, HCV inh)
Fc1ccc(-[n+]2nc(Nc3ccccc3)sc2-c2ccc(OCc3ccccc3)cc2)cc1	HCMV antiviral inconclusive
CCN1CCC(O)(/C=C/c2ccc(C(C)C)cc2)C(C(=O)/C=C/c2ccc(C(C)C)cc2)C1 (stereo not given)	Vaccinia Venus inconclusive, HCMV antiviral -61, VACV mCherry inh 11µM, FMDV inh 32µM, HCV inh 7.9µM (no result: FBPA Giardia inh)
CN(C)S(=O)(=O)c1cccc(NC(=O)CSc2nc3ccccc3n2-c2ccccc2)c1	Vaccinia Venus inconclusive, HCMV antiviral -87.6, VACV mCherry inh inconclusive, HCV inh inconclusive
COC(=O)[C@H]1[C@@H]2C[C@@H]3c4[nH]c5ccccc5c4CCN3C[C@H]2CC[C@H]1O	none (no result: Vaccinia Venus, HCMV antiviral, VACV mCherry inh, FMDV inh, HCV inh)
Brc1ccc2c(c1)-n1c(nc3ccccc31)CN2	none (no result: FBPA Giardia inh, Vaccinia Venus, VACV mCherry inh, FMDV inh, HCV inh)
COc1ccc(NC2=C(NC(C)=O)C(=O)c3ccccc3C2=O)cc1	FBPA Giardia inh inconclusive, HCMV antiviral -67, HCV inh inconclusive
CCC1(C)Cc2c(sc(NC(=S)NC(=O)c3ccccc3)c2C#N)CO1 (stereo not given)	none
Cc1cccc2cc(CN(Cc3ccco3)C(=O)c3cccs3)c(=O)[nH]c12	HCMV antiviral -99 (no result: VACV mCherry inh)
COc1cc2nc(CN3CCN(S(=O)(=O)c4ccccc4)CC3)[nH]c(=O)c2cc1OC	HCMV antiviral inconclusive (no result: FBPA Giardia inh)
CC(C)CCn1c(=O)c2ccccc2n2c(=S)[nH]nc12	HCV inh inconclusive
